{
  "source": "paper PMC11006913",
  "assay_in_all_cases": "PBM; 200 nM protein, PBS",
  "conditions_in_all_cases": "dsDNA, one strand shown",
  "key": {"HOXB6 [1]": {"target": "HOXB6 (Homo sapiens, UniProt P17509 132-218, K202E)", "sequence (P17509 132-218 K202E)": "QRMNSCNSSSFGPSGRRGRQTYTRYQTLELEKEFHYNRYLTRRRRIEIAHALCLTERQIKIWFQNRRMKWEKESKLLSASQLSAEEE"}, "NKX2-6 [2]": {"target": "T1, NKX2-6 (Homo sapiens, UniProt A6NCS4 118-204)", "T1 sequence": "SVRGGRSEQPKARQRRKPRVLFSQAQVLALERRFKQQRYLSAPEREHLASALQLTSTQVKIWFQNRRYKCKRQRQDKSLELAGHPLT"}, "NKX2-6 [3]": {"target": "T2, NKX2-6 (Homo sapiens, UniProt A6NCS4 118-204, F151L)", "T2 sequence": "T1 sequence with F34L"}, "HOXB6 [4]": {"target": "HOXB6 (Homo sapiens, UniProt P17509 132-218)", "sequence (P17509 132-218)": "as the sequence (P17509 132-218 K202E) above, with E71K counted along it"}, "SIX6 [5]": {"target": "T3, SIX6 (Homo sapiens, UniProt O95475 114-200, L143M)", "T3 sequence": "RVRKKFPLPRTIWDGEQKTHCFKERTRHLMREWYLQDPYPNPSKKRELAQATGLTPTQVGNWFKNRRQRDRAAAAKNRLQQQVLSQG"}, "NKX2-4 [6]": {"target": "T4, NKX2-4 (Homo sapiens, UniProt Q9H2Z4 175-261)", "T4 sequence": "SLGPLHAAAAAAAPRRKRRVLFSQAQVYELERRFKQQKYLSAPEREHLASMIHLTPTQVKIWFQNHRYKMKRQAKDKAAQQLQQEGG"}, "NKX2-4 [7]": {"target": "T5, NKX2-4 (Homo sapiens, UniProt Q9H2Z4 175-261, R246Q)", "T5 sequence": "T4 sequence with R72Q"}, "HOXA2 [8]": {"target": "HOXA2 (Homo sapiens, UniProt O43364 129-215, R185T)", "sequence (O43364 129-215 R185T)": "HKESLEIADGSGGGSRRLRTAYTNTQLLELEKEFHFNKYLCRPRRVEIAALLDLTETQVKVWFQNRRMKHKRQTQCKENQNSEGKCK"}, "PITX2": {"target": "PITX2 (Homo sapiens, UniProt Q99697 72-157)"}, "HOXA2 [9]": {"target": "HOXA2 (Homo sapiens, UniProt O43364 129-215, R185K)", "sequence (O43364 129-215 R185K)": "as the sequence (O43364 129-215 R185T) above, with T57K counted along it"}, "VAX1 [10]": {"target": "VAX1 (Homo sapiens, UniProt Q5SQQ9 86-172)", "sequence (Q5SQQ9 86-172)": "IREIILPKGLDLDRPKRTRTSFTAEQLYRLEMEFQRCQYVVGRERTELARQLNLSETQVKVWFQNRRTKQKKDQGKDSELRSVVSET"}, "VAX1 [11]": {"target": "VAX1 (Homo sapiens, UniProt Q5SQQ9 86-172, T142I)", "sequence (Q5SQQ9 86-172 T142I)": "as the sequence (Q5SQQ9 86-172) above, with T57I counted along it"}, "HOXA2 [12]": {"target": "HOXA2 (Homo sapiens, UniProt O43364 129-215, Y150S)", "sequence (O43364 129-215 Y150S)": "as the sequence (O43364 129-215 R185T) above, with Y22S, T57R counted along it"}, "HOXA2 [13]": {"target": "HOXA2 (Homo sapiens, UniProt O43364 129-215)", "sequence (O43364 129-215)": "as the sequence (O43364 129-215 R185T) above, with T57R counted along it"}, "VAX1 [14]": {"target": "VAX1 (Homo sapiens, UniProt Q5SQQ9 86-172, K157R)", "sequence (Q5SQQ9 86-172 K157R)": "as the sequence (Q5SQQ9 86-172) above, with K72R counted along it"}, "SIX6 [15]": {"target": "T6, SIX6 (Homo sapiens, UniProt O95475 114-200, L143I)", "T6 sequence": "T3 sequence with M30I"}, "NKX2-6 [16]": {"target": "T7, NKX2-6 (Homo sapiens, UniProt A6NCS4 118-204, R150C)", "T7 sequence": "T1 sequence with R33C"}, "MSX2 [17]": {"target": "MSX2 (Homo sapiens, UniProt P35548 130-214, R199I)", "sequence (P35548 130-214 R199I)": "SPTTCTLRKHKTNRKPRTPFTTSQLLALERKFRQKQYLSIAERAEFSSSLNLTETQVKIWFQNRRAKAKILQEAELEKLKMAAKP"}, "ALX1 [18]": {"target": "ALX1 (Homo sapiens, UniProt Q15699 118-204, L144V)", "sequence (Q15699 118-204 L144V)": "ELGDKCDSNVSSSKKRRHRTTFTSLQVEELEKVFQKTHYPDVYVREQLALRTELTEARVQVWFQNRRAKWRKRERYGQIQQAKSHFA"}, "ALX3 [19]": {"target": "ALX3 (Homo sapiens, UniProt O95076 139-225, N203Q)", "sequence (O95076 139-225 N203Q)": "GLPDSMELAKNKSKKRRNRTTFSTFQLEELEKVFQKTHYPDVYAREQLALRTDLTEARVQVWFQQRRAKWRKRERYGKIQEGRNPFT"}, "ALX1 [20]": {"target": "ALX1 (Homo sapiens, UniProt Q15699 118-204, L144R)", "sequence (Q15699 118-204 L144R)": "as the sequence (Q15699 118-204 L144V) above, with V27R counted along it"}, "MSX2 [21]": {"target": "MSX2 (Homo sapiens, UniProt P35548 130-214)", "sequence (P35548 130-214)": "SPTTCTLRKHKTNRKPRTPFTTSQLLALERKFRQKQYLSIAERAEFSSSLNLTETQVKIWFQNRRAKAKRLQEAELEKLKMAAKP"}, "ALX3 [22]": {"target": "ALX3 (Homo sapiens, UniProt O95076 139-225)", "sequence (O95076 139-225)": "as the sequence (O95076 139-225 N203Q) above, with Q65N counted along it"}, "ALX3 [23]": {"target": "ALX3 (Homo sapiens, UniProt O95076 139-225, L168Q)", "sequence (O95076 139-225 L168Q)": "as the sequence (O95076 139-225 N203Q) above, with L30Q, Q65N counted along it"}, "ALX3 [24]": {"target": "ALX3 (Homo sapiens, UniProt O95076 139-225, L168V)", "sequence (O95076 139-225 L168V)": "as the sequence (O95076 139-225 N203Q) above, with L30V, Q65N counted along it"}, "MSX2 [25]": {"target": "MSX2 (Homo sapiens, UniProt P35548 130-214, F161Y)", "sequence (P35548 130-214 F161Y)": "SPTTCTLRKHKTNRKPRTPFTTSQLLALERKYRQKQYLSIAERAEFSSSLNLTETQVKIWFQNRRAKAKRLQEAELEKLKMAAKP"}, "NKX3-2 [26]": {"target": "NKX3-2 (Homo sapiens, UniProt P78367 192-278, P234S)", "sequence (P78367 192-278 P234S)": "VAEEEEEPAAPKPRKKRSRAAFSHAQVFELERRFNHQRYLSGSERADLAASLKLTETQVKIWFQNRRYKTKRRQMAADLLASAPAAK"}, "ALX1 [27]": {"target": "ALX1 (Homo sapiens, UniProt Q15699 118-204)", "sequence (Q15699 118-204)": "as the sequence (Q15699 118-204 L144V) above, with V27L counted along it"}, "ALX3 [28]": {"target": "ALX3 (Homo sapiens, UniProt O95076 139-225, N203S)", "sequence (O95076 139-225 N203S)": "as the sequence (O95076 139-225 N203Q) above, with Q65S counted along it"}, "NKX3-2 [29]": {"target": "NKX3-2 (Homo sapiens, UniProt P78367 192-278)", "sequence (P78367 192-278)": "as the sequence (P78367 192-278 P234S) above, with S43P counted along it"}},
  "note": "Substitutions are numbered along the chain they refer to.",
  "data": [
    {"sequence": "GGACCCCC", "values": [
      {"measurement": "binding signal", "setting": "HOXB6 [1]", "result": "8.73 upbm affinity estimate (log intensity, higher = more binding, comparable within an allelic series)"},
      {"measurement": "binding signal", "setting": "NKX2-6 [2]", "result": "9.37 upbm affinity estimate (log intensity, higher = more binding, comparable within an allelic series)"},
      {"measurement": "binding signal", "setting": "NKX2-6 [3]", "result": "8.99 upbm affinity estimate (log intensity, higher = more binding, comparable within an allelic series)"},
      {"measurement": "binding signal", "setting": "HOXB6 [4]", "result": "8.68 upbm affinity estimate (log intensity, higher = more binding, comparable within an allelic series)"}
    ]},
    {"sequence": "ATAGTATC", "values": [
      {"measurement": "binding signal", "setting": "SIX6 [5]", "result": "11 upbm affinity estimate (log intensity, higher = more binding, comparable within an allelic series)"}
    ]},
    {"sequence": "ACCGTTAA", "values": [
      {"measurement": "binding signal", "setting": "HOXB6 [1]", "result": "9.66 upbm affinity estimate (log intensity, higher = more binding, comparable within an allelic series)"},
      {"measurement": "binding signal", "setting": "HOXB6 [4]", "result": "10.6 upbm affinity estimate (log intensity, higher = more binding, comparable within an allelic series)"}
    ]},
    {"sequence": "AGTGCAGA", "values": [
      {"measurement": "binding signal", "setting": "NKX2-4 [6]", "result": "11.4 upbm affinity estimate (log intensity, higher = more binding, comparable within an allelic series)"},
      {"measurement": "binding signal", "setting": "NKX2-4 [7]", "result": "11.7 upbm affinity estimate (log intensity, higher = more binding, comparable within an allelic series)"}
    ]},
    {"sequence": "AGGCGGAC", "values": [
      {"measurement": "binding signal", "setting": "HOXB6 [1]", "result": "9.08 upbm affinity estimate (log intensity, higher = more binding, comparable within an allelic series)"},
      {"measurement": "binding signal", "setting": "HOXB6 [4]", "result": "9.04 upbm affinity estimate (log intensity, higher = more binding, comparable within an allelic series)"}
    ]},
    {"sequence": "CGTGGCAG", "values": [
      {"measurement": "binding signal", "setting": "HOXB6 [1]", "result": "9.05 upbm affinity estimate (log intensity, higher = more binding, comparable within an allelic series)"},
      {"measurement": "binding signal", "setting": "HOXA2 [8]", "result": "7.29 upbm affinity estimate (log intensity, higher = more binding, comparable within an allelic series)"},
      {"measurement": "binding signal", "setting": "PITX2", "result": "8.07 upbm affinity estimate (log intensity, higher = more binding, comparable within an allelic series)"},
      {"measurement": "binding signal", "setting": "HOXA2 [9]", "result": "10.5 upbm affinity estimate (log intensity, higher = more binding, comparable within an allelic series)"},
      {"measurement": "binding signal", "setting": "VAX1 [10]", "result": "7.05 upbm affinity estimate (log intensity, higher = more binding, comparable within an allelic series)"},
      {"measurement": "binding signal", "setting": "VAX1 [11]", "result": "7.33 upbm affinity estimate (log intensity, higher = more binding, comparable within an allelic series)"},
      {"measurement": "binding signal", "setting": "HOXA2 [12]", "result": "10.4 upbm affinity estimate (log intensity, higher = more binding, comparable within an allelic series)"},
      {"measurement": "binding signal", "setting": "HOXA2 [13]", "result": "7.45 upbm affinity estimate (log intensity, higher = more binding, comparable within an allelic series)"},
      {"measurement": "binding signal", "setting": "VAX1 [14]", "result": "7.05 upbm affinity estimate (log intensity, higher = more binding, comparable within an allelic series)"},
      {"measurement": "binding signal", "setting": "HOXB6 [4]", "result": "9.07 upbm affinity estimate (log intensity, higher = more binding, comparable within an allelic series)"}
    ]},
    {"sequence": "GATACATC", "values": [
      {"measurement": "binding signal", "setting": "SIX6 [15]", "result": "10.4 upbm affinity estimate (log intensity, higher = more binding, comparable within an allelic series)"}
    ]},
    {"sequence": "ACGGGCCT", "values": [
      {"measurement": "binding signal", "setting": "HOXB6 [1]", "result": "8.87 upbm affinity estimate (log intensity, higher = more binding, comparable within an allelic series)"},
      {"measurement": "binding signal", "setting": "NKX2-6 [16]", "result": "9.14 upbm affinity estimate (log intensity, higher = more binding, comparable within an allelic series)"},
      {"measurement": "binding signal", "setting": "HOXB6 [4]", "result": "8.95 upbm affinity estimate (log intensity, higher = more binding, comparable within an allelic series)"}
    ]},
    {"sequence": "ACTACTAG", "values": [
      {"measurement": "binding signal", "setting": "NKX2-4 [6]", "result": "11.1 upbm affinity estimate (log intensity, higher = more binding, comparable within an allelic series)"}
    ]},
    {"sequence": "ACATTAAC", "values": [
      {"measurement": "binding signal", "setting": "HOXB6 [1]", "result": "10 upbm affinity estimate (log intensity, higher = more binding, comparable within an allelic series)"}
    ]},
    {"sequence": "CGGATCCG", "values": [
      {"measurement": "binding signal", "setting": "HOXB6 [1]", "result": "9.01 upbm affinity estimate (log intensity, higher = more binding, comparable within an allelic series)"},
      {"measurement": "binding signal", "setting": "MSX2 [17]", "result": "9.47 upbm affinity estimate (log intensity, higher = more binding, comparable within an allelic series)"},
      {"measurement": "binding signal", "setting": "ALX1 [18]", "result": "6.32 upbm affinity estimate (log intensity, higher = more binding, comparable within an allelic series)"},
      {"measurement": "binding signal", "setting": "ALX3 [19]", "result": "7.82 upbm affinity estimate (log intensity, higher = more binding, comparable within an allelic series)"},
      {"measurement": "binding signal", "setting": "ALX1 [20]", "result": "6.18 upbm affinity estimate (log intensity, higher = more binding, comparable within an allelic series)"},
      {"measurement": "binding signal", "setting": "MSX2 [21]", "result": "9.48 upbm affinity estimate (log intensity, higher = more binding, comparable within an allelic series)"},
      {"measurement": "binding signal", "setting": "ALX3 [22]", "result": "7.83 upbm affinity estimate (log intensity, higher = more binding, comparable within an allelic series)"},
      {"measurement": "binding signal", "setting": "ALX3 [23]", "result": "7.82 upbm affinity estimate (log intensity, higher = more binding, comparable within an allelic series)"},
      {"measurement": "binding signal", "setting": "ALX3 [24]", "result": "7.74 upbm affinity estimate (log intensity, higher = more binding, comparable within an allelic series)"},
      {"measurement": "binding signal", "setting": "MSX2 [25]", "result": "9.45 upbm affinity estimate (log intensity, higher = more binding, comparable within an allelic series)"},
      {"measurement": "binding signal", "setting": "NKX3-2 [26]", "result": "10.3 upbm affinity estimate (log intensity, higher = more binding, comparable within an allelic series)"},
      {"measurement": "binding signal", "setting": "ALX1 [27]", "result": "6.2 upbm affinity estimate (log intensity, higher = more binding, comparable within an allelic series)"},
      {"measurement": "binding signal", "setting": "ALX3 [28]", "result": "7.82 upbm affinity estimate (log intensity, higher = more binding, comparable within an allelic series)"},
      {"measurement": "binding signal", "setting": "HOXB6 [4]", "result": "8.86 upbm affinity estimate (log intensity, higher = more binding, comparable within an allelic series)"},
      {"measurement": "binding signal", "setting": "NKX3-2 [29]", "result": "10.3 upbm affinity estimate (log intensity, higher = more binding, comparable within an allelic series)"}
    ]}
  ]
}
